Measured values: PubChem BioAssay (NCI)
Compounds without any hit were thinned out: in the full panel of roughly 83,000, 20% have a hit.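 Note: values are percent growth. 100 is the growth of untreated cells, values between 100 and 0 indicate rising inhibition; between -100 and 0 indicates cell death.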 Unmarked numbers belong to inactive results. Calls of active or inactive are those of the source. Rule for the calls: active = growth percent below 10; inactive = the rest.

Assays:
Assay in all cases: NCI-60 one-dose screen, 48 h (100 = growth as untreated, 0 = no growth, -100 = all killed)
Conditions in all cases: 10 µM unless noted
[1] = test system: DU-145 prostate
[2] = test system: K-562 leukemia
[3] = test system: MALME-3M melanoma
[4] = test system: MDA-MB-231 breast
[5] = test system: RXF 393 renal
[6] = test system: SF-268 CNS
[7] = test system: SF-295 CNS
[8] = test system: SF-539 CNS
[9] = test system: UACC-257 melanoma
[10] = test system: M14 melanoma
[11] = test system: HCT-15 colon
[12] = test system: HT29 colon
[13] = test system: SNB-75 CNS
[14] = test system: U251 CNS
[15] = test system: PC-3 prostate
[16] = test system: SK-MEL-5 melanoma
[17] = test system: UACC-62 melanoma
[18] = test system: LOX IMVI melanoma
[19] = test system: SK-MEL-28 melanoma
[20] = test system: SNB-19 CNS

SMILES	growth [1]	growth [2]	growth [3]	growth [4]	growth [5]	growth [6]	growth [7]	growth [8]	growth [9]	growth [10]	growth [11]	growth [12]	growth [13]	growth [14]	growth [15]	growth [16]	growth [17]	growth [18]	growth [19]	growth [20]
O=C1OC2C(I)C3CC2C1C3c1ccccc1 (centres undefined)	107%	104%	136%	96.8%	113%	106%	172%	94.1%	121%	101%	105%	98.7%	73.5%	104%	93.8%	108%	93.1%	93.4%	105%	–
COc1ccc(CCN2CC=Cn3c2nc2ccccc2c3=O)cc1	7.97% (active)	10.8%	63.2%	18.8%	36.7%	35.7%	17.2%	-34.1% (active)	80.3%	16.4%	15.9%	12.9%	37.1%	27.6%	34.1%	-13.8% (active)	31.8%	14.1%	78.7%	–
CCOC(=S)SCc1ccc(Cl)cc1	106%	110%	107%	85.4%	87.6%	106%	89.4%	114%	100%	99.1%	94.8%	103%	76.5%	90.5%	81.7%	106%	95.5%	99.3%	–	–
O=S(=O)(Nc1ccc(Cl)cc1Cl)c1ccc(-c2cnc(C3CC3)o2)cc1	8.88% (active)	10.9%	37.7%	44.2%	-10.7% (active)	53.6%	1.37% (active)	-13.5% (active)	55.4%	10.8%	24.3%	1.27% (active)	5.51% (active)	–	28.1%	8.59% (active)	35.3%	43.3%	55.3%	43.6%
c1ccc(CSc2ncnc3nc[nH]c23)nc1	113%	96.7%	103%	97.6%	119%	109%	104%	99.5%	120%	101%	103%	112%	97.2%	113%	112%	100%	88.4%	106%	128%	–
CC(=O)Nc1ccc2c(c1)c(NC(C)=O)nn2C(=O)Nc1ccc(Cc2ccccc2)cc1	83%	18.2%	86.5%	69.9%	92.6%	46.6%	54%	80.9%	87.2%	63%	78.8%	89.1%	106%	69.5%	63.5%	109%	20%	53.6%	141%	–
CSc1nc(NCCO)c(C#N)c(-c2cccc(N)c2)n1	106%	94.4%	101%	86.4%	113%	96.2%	96.9%	91.7%	100%	100%	98.1%	108%	58.5%	–	94.7%	96.5%	94.8%	93.5%	116%	96%
C[C@H](CCC(=O)O)[C@H]1CC[C@H]2[C@@H]3CC[C@@H]4/C(=C\c5ccco5)C(=O)/C(=C\c5ccco5)C[C@]4(C)[C@H]3CC[C@]12C	66.5%	30%	58.1%	107%	45.1%	80.6%	70.6%	76.3%	51.6%	52.5%	28.5%	59.6%	101%	–	52.6%	47.4%	17.2%	31.6%	44.3%	79%
CC(=O)OC1Oc2cc(C)c(C)cc2-c2oc(=O)c(-c3cc4ccc(N(C)C)cc4oc3=O)cc21 (centres undefined)	85.8%	11.4%	68.1%	75.8%	45.9%	84.8%	54.9%	81.4%	73.4%	86.7%	100%	100%	69%	115%	61.9%	49.8%	61.6%	101%	–	–
